The values below come from PMC4336329 (PLoS ONE, 2015).

The campaign covered roughly 310,000 compounds. About 14,000 (4.5%) showed an effect of 50% or more. The effect is printed as a negative number. For the sample, strong results were picked, then their nearest neighbours and some compounds at random.
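Note: peak tail current of the secondary pulse compared with the same well before compound.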

In this experiment the target is human ether-à-go-go-related gene (hERG) potassium channel (human, UniProt Q12809). Briefly: primary screen, population patch clamp on CHO cells stably expressing hERG; higher = less effect of the substance.
human ether-à-go-go-related gene (hERG) potassium channel, sequence (Q12809 whole entry, looked up): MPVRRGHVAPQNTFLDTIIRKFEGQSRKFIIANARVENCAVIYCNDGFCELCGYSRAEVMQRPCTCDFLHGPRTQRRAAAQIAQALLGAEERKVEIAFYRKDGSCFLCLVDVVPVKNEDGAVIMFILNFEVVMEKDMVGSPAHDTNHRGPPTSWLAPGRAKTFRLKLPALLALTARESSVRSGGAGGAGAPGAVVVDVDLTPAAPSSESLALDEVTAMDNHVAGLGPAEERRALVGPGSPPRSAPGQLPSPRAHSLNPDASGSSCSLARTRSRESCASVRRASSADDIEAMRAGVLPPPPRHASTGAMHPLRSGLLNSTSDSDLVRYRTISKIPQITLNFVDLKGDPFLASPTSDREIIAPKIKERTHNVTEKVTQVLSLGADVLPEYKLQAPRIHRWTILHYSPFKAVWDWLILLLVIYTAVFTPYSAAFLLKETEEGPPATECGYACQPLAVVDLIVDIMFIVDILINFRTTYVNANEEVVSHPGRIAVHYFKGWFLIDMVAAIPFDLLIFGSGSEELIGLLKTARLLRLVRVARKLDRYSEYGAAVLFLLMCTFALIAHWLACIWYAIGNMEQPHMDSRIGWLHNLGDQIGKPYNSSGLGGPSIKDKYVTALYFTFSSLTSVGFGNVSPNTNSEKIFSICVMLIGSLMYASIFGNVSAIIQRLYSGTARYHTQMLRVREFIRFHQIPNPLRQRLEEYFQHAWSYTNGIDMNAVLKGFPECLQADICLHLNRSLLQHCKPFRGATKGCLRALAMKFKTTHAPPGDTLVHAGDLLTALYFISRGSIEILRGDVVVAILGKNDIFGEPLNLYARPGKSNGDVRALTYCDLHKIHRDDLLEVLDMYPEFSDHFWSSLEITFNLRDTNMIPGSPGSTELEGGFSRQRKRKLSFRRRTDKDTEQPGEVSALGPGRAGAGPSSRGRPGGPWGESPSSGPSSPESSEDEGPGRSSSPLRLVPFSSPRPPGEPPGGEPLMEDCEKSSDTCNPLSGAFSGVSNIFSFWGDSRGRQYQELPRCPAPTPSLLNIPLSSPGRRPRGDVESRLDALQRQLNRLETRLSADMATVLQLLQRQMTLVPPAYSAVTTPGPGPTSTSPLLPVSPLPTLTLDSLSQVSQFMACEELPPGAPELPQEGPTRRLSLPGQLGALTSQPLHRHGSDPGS
`CCCS(=O)(=O)N1CCCC(C(=O)NCCN2CCC(Cc3ccccc3)CC2)C1` (centres unmarked): the “hERG current change (%, negative = inhibition) at 10uM” value is given as -58.2%.
With `Cc1cccc(NC(=O)COc2ccccc2C(=O)NC(C)c2ccccc2)c1` (centres unmarked), the “hERG current change (%, negative = inhibition) at 10uM” value is -8.56%.
In the case of `O=S(=O)(c1ccc2c(c1)CCN2)N1CCCC1` it was -1.58%; in that of `CCN(Cc1ccccc1)C(=O)CCS(=O)(=O)c1ccc2c(c1)n(C)c(=O)c(=O)n2C`, -15%.
The value for `CC(=O)Nc1ccc(S(=O)(=O)N2CCSC2c2ccc(C)cc2)cc1` (centres unmarked) was 2.9%.
In the case of `Nc1[nH]n2c(=O)c3c(nc2c1N=Nc1ccccc1)CCCC3` it was -54.3%; in that of `O=[N+]([O-])c1ccc(Cl)c(NC(=S)N2CCCC2)c1`, 5.47%.
Take `COCC1CCCN(C(=O)c2ccc3oc(CCCc4ccccc4)nc3c2)C1` (centres unmarked): the “hERG current change (%, negative = inhibition) at 10uM” value is -16.2%.
For `Cc1ccc(CN2CCN(CCC(C)C)C(CCO)C2)s1` (centres unmarked), the “hERG current change (%, negative = inhibition) at 10uM” value worked out at -29.5%.
The value for `COc1ccc(CNC(C)C2COc3ccccc3O2)c(OC)c1.O=C(O)C(=O)O` (centres unmarked) was -63.2%.
In the case of `O=C(CC(c1ccccc1)c1cc(Br)ccc1O)NCCCN1CCOCC1` (centres unmarked) it was -31.3%; in that of `CC(=O)Oc1cc2c(cc1Cl)C(c1cccs1)CC1(CC(C)(C)NC(=S)N1)O2` (centres unmarked), 9.77%; in that of `O=C(OCC(=O)c1ccccc1Cl)c1cnccn1`, -0.611%.
In the case of `O=C(CCN1C(=O)/C(=C/c2cccs2)SC1=S)Nc1ccccc1O`, the “hERG current change (%, negative = inhibition) at 10uM” value is on record as 13.7%.
In the case of `CN(C)c1ccc(CNn2cnnc2SCC(=O)NC(C)(C)C)cc1` it was 23.4%.
As for `COc1ccc(C)cc1S(=O)(=O)N(CC(=O)O)c1ccc(C)cc1`, the “hERG current change (%, negative = inhibition) at 10uM” value is recorded as 5.39%.
On to `Cc1ccc(/C=N/NS(=O)(=O)c2ccc([N+](=O)[O-])cc2)o1`, for which the “hERG current change (%, negative = inhibition) at 10uM” value was 26.4%.
The value for `CCOC(=O)c1c(-c2ccc(OC)cc2)oc2ccc(O)cc12` was 13.1%.
In the case of `CN1CCN(c2ccc(NC(=S)NC(=O)/C=C/c3ccco3)cc2)CC1` it was -7.96%; in that of `CC(C)CN(C(=O)CSc1nnnn1C)C1CCS(=O)(=O)C1` (centres unmarked), 26%.
In the case of `Fc1ccc(-c2nn(-c3ccccc3)cc2CNCc2ccccc2)cc1` it was 1.75%.
Turning to `COc1cccc(NC(=O)Cc2ccc3ccccc3c2)c1`, the “hERG current change (%, negative = inhibition) at 10uM” value is recorded as -7.16%.
In the case of `O=C(N/C(=C/c1cccc([N+](=O)[O-])c1)C(=O)N1CCCCCC1)c1ccco1` it was -28.2%.
`CCn1c(SCC(=O)N/N=C/C=C\c2ccccc2[N+](=O)[O-])nc2ccccc21`: the “hERG current change (%, negative = inhibition) at 10uM” value is -63.8%.
The value for `COC(=O)CN1C(=O)[C@H]2[C@@H](c3ccc(C)o3)N3C(=O)CN(CCO)C(=O)[C@@]3(C)[C@H]2C1=O` was -2.13%; that for `COc1cccc(N(CC(=O)NCCN2CCOCC2)S(=O)(=O)c2ccccc2)c1` was -4.96%; that for `O=[N+]([O-])c1nn(-c2ccccc2)n(O)c1=NC1CCN(Cc2ccccc2)CC1` was -58.1%.
On to `S=c1[nH]cc(-c2ccccc2)n1-c1ccccc1Cl`, for which the “hERG current change (%, negative = inhibition) at 10uM” value was 9.61%.
In the case of `Cc1ccc(NC(=O)COC(=O)CCC(=O)c2ccc(Cl)cc2)cc1S(=O)(=O)N(C)C` it was -1.5%.
Regarding `Cc1ccc(COc2cccc3c2CCN(Cc2ccc(F)cc2)C3=O)cc1`, the “hERG current change (%, negative = inhibition) at 10uM” value is recorded as 6.8%.
Take `CCOc1ccc(NC(=S)N(CCN2CCOCC2)Cc2cc3cc4c(cc3[nH]c2=O)OCO4)cc1`: the “hERG current change (%, negative = inhibition) at 10uM” value was found to be -34.6%.
The value for `COc1ccc(C(=O)/C(=C\c2ccco2)N2C=CC=CC2=C(C#N)C#N)cc1` was -72%; that for `CCOC(=O)C1CCN(C(=O)CCNC(=O)c2cc(OC)c(OC)c(OC)c2)CC1` was 10.9%.
Turning to `OC(COc1ccc2ccccc2c1Cl)CN1CCOCC1` (centres unmarked), the “hERG current change (%, negative = inhibition) at 10uM” value is on record as -24.5%.
Take `CC1(C)Cc2c(cnn2-c2cccc(F)c2)C(NC(=O)CSc2ccccn2)C1` (centres unmarked): the “hERG current change (%, negative = inhibition) at 10uM” value is on record as -20.6%.
Consider `CCCN(CC(=O)Nc1ccccc1C)C(=O)c1ccc(N2CCOCC2)c([N+](=O)[O-])c1`, for which the “hERG current change (%, negative = inhibition) at 10uM” value was -70.3%.
As for `O=C(NCc1ccccc1Cl)c1ccc2c(=O)n(CC3CCCO3)c(=S)[nH]c2c1` (centres unmarked), the “hERG current change (%, negative = inhibition) at 10uM” value is on record as 10.1%.
The value for `CC(=O)c1ccc(OCCOc2ccc([N+](=O)[O-])cc2)cc1` was -57.6%.
The value for `CC(C)N(CCNC(=O)c1ccc(CS(=O)(=O)c2c(Cl)cccc2Cl)o1)Cc1ccccc1` was -70.6%; that for `O=C(COc1ccc(Cl)cc1)Nc1ccc(CN2CCOCC2)cc1` was -39.6%.
The value for `COc1ccc(C(=O)CCN2CCc3cc(OC)c(OC)cc3C2)cc1.Cl` was -69.1%.
On to `CC1CC(C)CN(c2nc(NCc3ccco3)nc(N)c2[N+](=O)[O-])C1` (centres unmarked), for which the “hERG current change (%, negative = inhibition) at 10uM” value is -27.4%.
In the case of `COc1cc(/C=C/CN2CCN(CCC(C)C)C(CCO)C2)ccc1O` (centres unmarked) it was 23%; in that of `CN1CCN(c2ccc(NC(=O)Oc3ccccc3)cc2)CC1`, 17.4%; in that of `Cc1ccc(N2CC(C(=O)N3CCOCC3)CC2=O)cc1C` (centres unmarked), 6.52%.
The value for `N#C/C(=C(\O)Cc1ccccc1)c1nc2ccccc2[nH]1` was 15.6%.
Take `Fc1ccccc1N1CCN(C2CCN(Cc3c[nH]c4ccccc34)CC2)CC1`: the “hERG current change (%, negative = inhibition) at 10uM” value is listed as -54.5%.
